# Test results published in PubChem BioAssay (EPA / NIEHS).
# Results filed as inconclusive are left out. The source made the active and inactive calls. The calls were made as follows: active = hit-call score of the fitted dose curve at least 0.9, where 1 is the maximum; inconclusive = response in the unintended direction; inactive = score below 0.9.
# Columns and labels:
# [1] = target: human Thyroid hormone Receptor alpha (TRa), THRA (gene 7067) (UniProt P10827); test: ATG_hTRa_XSP1: Attagene TRANS-FACTORIAL Multi-Species (XSP1) HepG2 Assay for human Thyroid hormone Receptor alpha (TRa) (AID 2283805)
# Chain of human Thyroid hormone Receptor alpha (TRa), THRA (gene 7067) (P10827 whole entry, looked up): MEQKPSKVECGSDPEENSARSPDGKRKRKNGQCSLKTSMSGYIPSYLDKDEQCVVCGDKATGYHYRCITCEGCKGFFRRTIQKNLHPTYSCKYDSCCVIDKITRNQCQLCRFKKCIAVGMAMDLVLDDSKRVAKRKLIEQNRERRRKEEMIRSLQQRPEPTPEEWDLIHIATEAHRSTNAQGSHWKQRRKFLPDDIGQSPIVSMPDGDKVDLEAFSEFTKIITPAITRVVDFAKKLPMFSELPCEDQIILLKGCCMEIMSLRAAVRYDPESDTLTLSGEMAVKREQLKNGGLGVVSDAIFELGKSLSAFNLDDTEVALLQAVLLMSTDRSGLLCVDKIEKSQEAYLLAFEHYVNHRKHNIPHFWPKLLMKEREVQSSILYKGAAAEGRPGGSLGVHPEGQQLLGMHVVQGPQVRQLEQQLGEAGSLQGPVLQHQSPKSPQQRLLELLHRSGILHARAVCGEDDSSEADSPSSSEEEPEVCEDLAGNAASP
# Experimental: ATG_XSP1_multi-species_TRANS is a cell-based, multiplexed assay created by modifying the existing Attagene TRANS-FACTORIAL system to include a panel of nuclear receptors from some or all the following species: human (Homo sapiens), mouse (Mus musculus), frog (Xenopus laevis), zebrafish (Danio rerio), chicken (Gallus gallus), and turtle (Chrysemys picta). The ECOTOX-FACTORIAL format uses HepG2, a human liver cell line, with measurements taken at 24 hours after chemical dosing in a 24-well plate. Xsp1 included 3 nM 6-alpha-fluorotestosterone to partially stimulate the androgen receptor.ATG_hTRa_XSP1 is one of 29 assay components measured or calculated from the ATG_XSP1_multi-species_TRANS assay. It is designed to make measurements of mRNA induction, a form of inducible reporter, as detected with fluorescence intensity signals by Reverse transcription polymerase chain reaction (RT-PCR) and Capillary electrophoresis technology.The assay endpoint ATG_hTRa_XSP1 was analyzed in the positive analysis fitting direction relative to DMSO as the negative control and baseline of activity. […] Furthermore, this assay endpoint can be referred to as a primary readout, because this assay has produced multiple assay endpoints where this one serves a reporter gene function. […]
# [2] = system: turtle Thyroid Hormone Receptor, alpha (TRa), gene 101949057; test: ATG_trTRa_XSP1: Attagene TRANS-FACTORIAL Multi-Species (XSP1) HepG2 Assay for turtle Thyroid Hormone Receptor, alpha (TRa) (AID 2283806)
# How it was run: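 After 24 h chemical exposure, reporter transcripts were measured by RT-PCR with fluorescent primer extension, HpaI digestion and capillary electrophoresis. Cells were transiently transfected HepG2 expressing exogenous NR-Gal4 chimeras; medium contained 3 nM 6-alpha-fluorotestosterone; fitted upward relative to DMSO.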
# [3] = target: zebrafish Thyroid Hormone Receptor alpha (TRa), thraa (gene 30670) (UniProt Q98867); test: ATG_zfTRa_XSP1: Attagene TRANS-FACTORIAL Multi-Species (XSP1) HepG2 Assay for zebrafish Thyroid Hormone Receptor alpha (TRa) (AID 2283807)
# Chain of zebrafish Thyroid Hormone Receptor alpha (TRa), thraa (gene 30670) (Q98867 whole entry, looked up, the tested form may be a part): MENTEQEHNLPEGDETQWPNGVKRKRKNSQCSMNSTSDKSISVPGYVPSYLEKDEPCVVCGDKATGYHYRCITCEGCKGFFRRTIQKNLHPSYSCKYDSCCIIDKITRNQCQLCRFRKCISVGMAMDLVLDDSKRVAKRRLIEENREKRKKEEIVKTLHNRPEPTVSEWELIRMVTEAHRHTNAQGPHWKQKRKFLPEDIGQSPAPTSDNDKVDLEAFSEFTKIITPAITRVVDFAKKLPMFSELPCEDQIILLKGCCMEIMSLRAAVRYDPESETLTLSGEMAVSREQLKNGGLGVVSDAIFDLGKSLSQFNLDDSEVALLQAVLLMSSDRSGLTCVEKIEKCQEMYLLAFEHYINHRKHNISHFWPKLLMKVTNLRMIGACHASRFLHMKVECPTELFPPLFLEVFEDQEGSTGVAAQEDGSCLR
# How it was run: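 Reporter transcripts driven by a chimeric zebrafish TRa–Gal4 protein were measured by RT-PCR with fluorescent labelling and capillary electrophoresis. These came from transiently transfected HepG2 cells after 24 h chemical exposure, with 3 nM 6-alpha-fluorotestosterone added; baseline was DMSO.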
# [4] = target: human Thyroid hormone Receptor beta (TRb), THRB (gene 7068) (UniProt P10828); test: ATG_hTRb_XSP1: Attagene TRANS-FACTORIAL Multi-Species (XSP1) HepG2 Assay for human Thyroid hormone Receptor beta (TRb) (AID 2283808)
# Chain of human Thyroid hormone Receptor beta (TRb), THRB (gene 7068) (P10828 whole entry, looked up, the tested form may be a part): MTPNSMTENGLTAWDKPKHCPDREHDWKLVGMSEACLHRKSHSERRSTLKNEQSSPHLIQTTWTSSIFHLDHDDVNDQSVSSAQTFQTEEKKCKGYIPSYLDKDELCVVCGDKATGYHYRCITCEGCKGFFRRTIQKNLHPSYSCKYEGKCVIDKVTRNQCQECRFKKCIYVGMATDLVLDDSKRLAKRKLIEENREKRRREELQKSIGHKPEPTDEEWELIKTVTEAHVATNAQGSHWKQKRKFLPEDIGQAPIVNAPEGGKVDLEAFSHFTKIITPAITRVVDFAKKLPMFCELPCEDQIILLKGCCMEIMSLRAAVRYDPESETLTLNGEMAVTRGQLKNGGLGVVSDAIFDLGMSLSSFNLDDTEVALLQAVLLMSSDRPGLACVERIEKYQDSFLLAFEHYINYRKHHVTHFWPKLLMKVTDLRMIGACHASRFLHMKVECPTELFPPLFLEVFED
# How it was run: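 Readout is reporter mRNA induction measured by RT-PCR, fluorescent labelling and capillary electrophoresis, fitted upward relative to DMSO. Transiently transfected human HepG2 cells expressing NR-Gal4 chimeras were dosed for 24 h, medium containing 3 nM 6-alpha-fluorotestosterone.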
# [5] = target: zebrafish Thyroid Hormone Receptor beta (TRb), thrb (gene 30607) (UniProt Q9PVE4); test: ATG_zfTRb_XSP1: Attagene TRANS-FACTORIAL Multi-Species (XSP1) HepG2 Assay for zebrafish Thyroid Hormone Receptor beta (TRb) (AID 2283809)
# Chain of zebrafish Thyroid Hormone Receptor beta (TRb), thrb (gene 30607) (Q9PVE4 whole entry, looked up, the tested form may be a part): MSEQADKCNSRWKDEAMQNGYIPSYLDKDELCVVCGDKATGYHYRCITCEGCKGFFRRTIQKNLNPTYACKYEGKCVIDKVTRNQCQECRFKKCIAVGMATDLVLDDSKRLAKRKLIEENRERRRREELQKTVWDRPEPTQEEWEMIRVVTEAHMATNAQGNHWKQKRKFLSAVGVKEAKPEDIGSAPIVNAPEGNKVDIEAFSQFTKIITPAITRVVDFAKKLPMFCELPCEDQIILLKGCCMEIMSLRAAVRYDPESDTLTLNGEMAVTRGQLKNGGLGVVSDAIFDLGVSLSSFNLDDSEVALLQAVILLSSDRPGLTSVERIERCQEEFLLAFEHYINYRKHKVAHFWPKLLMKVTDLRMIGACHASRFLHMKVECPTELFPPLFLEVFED
# How it was run: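 HepG2 cells transiently transfected with multiplexed GAL4-UAS reporter units expressing chimeric zebrafish TRb–Gal4. Dosed 24 h with 3 nM 6-alpha-fluorotestosterone present; reporter mRNA measured by RT-PCR, HpaI digestion and capillary electrophoresis; gain of signal versus DMSO.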
# [6] = ATG_XTT_Cytotoxicity_XSP1: Cytotoxicity Assessment in the Attagene TRANS-FACTORIAL Multi-Species (XSP1) HepG2 Assay (AID 2283810)
# How it was run: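 XTT viability readout taken at 24 hours post-dosing in HepG2 liver cells co-treated with 3 nM 6-alpha-fluorotestosterone. Signal loss relative to DMSO controls reflects cytotoxicity.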
# [7] = ATG_M_06_XSP2: Attagene TRANS-FACTORIAL Multi-Species (XSP2) HepG2 Assay for M06 Transcription Factor (Internal Marker) (AID 2283811);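 also: internal background marker reporter mRNA measured by RT-PCR and capillary electrophoresis; hits are increases in signal above the DMSO baseline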
# How it was run: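 Readout: fluorescent reporter-mRNA peaks by capillary electrophoresis after RT-PCR and HpaI digest, scored upward relative to DMSO. Transfected HepG2, 24 h chemical exposure, with 3 nM 6-alpha-fluorotestosterone and 1.5 nM norgestrel added.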
# [8] = system: turtle Estrogen Receptor (ERa), gene 101933533; test: ATG_trERa_XSP2: Attagene TRANS-FACTORIAL Multi-Species (XSP2) HepG2 Assay for turtle Estrogen Receptor (ERa) (AID 2283812);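 also: actives raise reporter signal above DMSO so AC50 reflects agonist activity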
# How it was run: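 Readout is reporter mRNA quantified by RT-PCR with capillary electrophoresis after 24 h compound exposure, increase relative to DMSO. Uses transiently transfected human HepG2 liver cells carrying a chimeric turtle ERa-Gal4 receptor driving GAL4-UAS reporters.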
# [9] = target: Estrogen receptor beta (Homo sapiens) (UniProt Q92731); test: ATG_hERb_XSP2: Attagene TRANS-FACTORIAL Multi-Species (XSP2) HepG2 Assay for human Estrogen Receptor (ERb) (AID 2283813);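 also: actives raise reporter mRNA above DMSO so AC50 reflects agonist induction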
# Chain of Estrogen receptor beta (Homo sapiens) (Q92731 whole entry, looked up, the tested form may be a part): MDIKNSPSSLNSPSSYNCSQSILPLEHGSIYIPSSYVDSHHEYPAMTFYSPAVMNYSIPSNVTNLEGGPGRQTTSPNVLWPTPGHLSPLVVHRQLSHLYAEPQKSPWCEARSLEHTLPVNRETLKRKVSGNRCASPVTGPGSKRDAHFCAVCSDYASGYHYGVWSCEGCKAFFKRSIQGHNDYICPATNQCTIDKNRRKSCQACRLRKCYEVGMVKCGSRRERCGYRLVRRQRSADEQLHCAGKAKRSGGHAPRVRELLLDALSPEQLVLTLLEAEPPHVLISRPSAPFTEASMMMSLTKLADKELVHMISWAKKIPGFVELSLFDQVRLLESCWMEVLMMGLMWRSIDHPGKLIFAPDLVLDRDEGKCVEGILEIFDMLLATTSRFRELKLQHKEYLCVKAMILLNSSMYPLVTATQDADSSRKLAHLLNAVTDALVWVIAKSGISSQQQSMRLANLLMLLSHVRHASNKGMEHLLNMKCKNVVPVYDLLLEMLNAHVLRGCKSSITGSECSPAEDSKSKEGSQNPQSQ
# How it was run: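 Transient TRANS reporter system in HepG2: after 24 h of chemical, RNA is reverse-transcribed, reporter cDNA amplified, FAM-labelled and sized by capillary electrophoresis. Induction of the human ERb-Gal4 reporter is measured relative to DMSO.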
# [10] = target: GAL4 Transcription Factor (Internal Marker), GAL4 (gene 855828) (UniProt P04386); test: ATG_GAL4_XSP2: Attagene TRANS-FACTORIAL Multi-Species (XSP2) HepG2 Assay for GAL4 Transcription Factor (Internal Marker) (AID 2283814);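 also: GAL4 reporter mRNA background control in MRTU transfected cells not a receptor target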
# Chain of GAL4 Transcription Factor (Internal Marker), GAL4 (gene 855828) (P04386 whole entry, looked up, the tested form may be a part): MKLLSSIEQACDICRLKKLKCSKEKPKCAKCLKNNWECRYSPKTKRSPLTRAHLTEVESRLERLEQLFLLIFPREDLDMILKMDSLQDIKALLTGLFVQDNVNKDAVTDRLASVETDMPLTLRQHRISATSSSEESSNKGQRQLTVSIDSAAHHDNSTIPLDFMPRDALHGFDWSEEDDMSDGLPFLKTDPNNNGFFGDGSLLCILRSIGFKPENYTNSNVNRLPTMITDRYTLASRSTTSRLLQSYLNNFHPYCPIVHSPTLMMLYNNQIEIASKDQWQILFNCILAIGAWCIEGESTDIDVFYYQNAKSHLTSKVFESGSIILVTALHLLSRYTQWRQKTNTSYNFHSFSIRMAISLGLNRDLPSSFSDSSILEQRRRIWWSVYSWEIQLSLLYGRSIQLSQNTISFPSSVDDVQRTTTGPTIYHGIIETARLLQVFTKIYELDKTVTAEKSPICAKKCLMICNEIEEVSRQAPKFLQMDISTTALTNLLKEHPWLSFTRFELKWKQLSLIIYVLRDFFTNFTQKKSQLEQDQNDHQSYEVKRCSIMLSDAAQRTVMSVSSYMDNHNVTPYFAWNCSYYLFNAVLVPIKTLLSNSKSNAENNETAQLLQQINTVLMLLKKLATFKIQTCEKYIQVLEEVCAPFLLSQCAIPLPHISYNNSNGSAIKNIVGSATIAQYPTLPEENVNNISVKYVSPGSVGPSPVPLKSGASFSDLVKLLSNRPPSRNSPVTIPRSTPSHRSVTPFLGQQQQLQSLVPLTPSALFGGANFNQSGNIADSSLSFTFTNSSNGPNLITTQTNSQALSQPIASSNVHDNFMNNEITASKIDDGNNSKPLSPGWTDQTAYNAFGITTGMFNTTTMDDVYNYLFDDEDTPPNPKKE
# How it was run: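 Background-control readout: gain-of-signal fitted against DMSO. After 24 h exposure of transfected HepG2 (MRTU, GAL4-UAS reporters; 3 nM 6-alpha-fluorotestosterone, 1.5 nM norgestrel present), transcripts quantified by RT-PCR and capillary electrophoresis fluorescence.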
structure (smiles),measurement,setting,value
C[C@]12CC[C@@H]3c4ccc(O)cc4CC[C@H]3[C@@H]1C[C@@H](O)[C@@H]2O,outcome,[1],inactive
same,outcome,[2],inactive
same,outcome,[3],inactive
same,outcome,[4],inactive
same,outcome,[5],inactive
same,outcome,[6],inactive
same,outcome,[7],inactive
same,AC50,[8],30.6 nM (active)
same,AC50,[9],10.2 nM (active)
same,outcome,[10],inactive
